Hit rate of the full screen: of about 5,500 compounds, about 2,000 (36%) were called active. About 18% were inconclusive and are not listed. Rule as the data show it: active = normalized growth mostly below about 0.91 (no sharp cut-off); inconclusive = no clear call, values can overlap the other calls; inactive = mostly above about 0.92. The list shows a part of the results.
Assay: chemical genetic growth profiling, strain panel (AID 1159580);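 also: tested at 20 µM; growth read once vehicle control cultures reached saturation at 30 °C; 1 = growth at the plate median or of vehicle wells; lower values mean less growth of the strain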
Conditions: S. cerevisiae deletion strains, growth OD

Measured: normalized growth

CC(=O)OCC(=O)[C@@]1(O)CC[C@H]2[C@@H]3CCC4=CC(=O)CC[C@]4(C)[C@H]3C(=O)C[C@@]21C
inactive: locus YAL040C, strain CLN3, stronger effect = lower value 0.998 | locus YER002W, strain NOP16, stronger effect = lower value 0.991 | locus YGR078C, strain PAC10, stronger effect = lower value 1 | locus YNL175C, strain NOP13, stronger effect = lower value 0.985 | locus YNL197C, strain WHI3, stronger effect = lower value 0.982 | locus YNL224C, strain SQS1, stronger effect = lower value 1.01 | locus YOR083W, strain WHI5 (second series), stronger effect = lower value 0.976

Reference: PubChem BioAssay AID1159580 (chemical genetic matrix, 2015)
